Laboratory results taken from PubChem BioAssay (Tox21).
Inconclusive results are not listed. Calls of active or inactive are those of the source. Unless noted, calls come from the whole dose curve.

Legend:
[1] = Nuclear factor erythroid 2-related factor 2/antioxidant responsive element (Nrf2/ARE) small molecule agonists: qHTS cell viability counter screen in human keratinocytes (AID 1919968; active = well fitted curve in the direction sought with a large enough effect in the repeat runs; an effect the other way counts as inactive or inconclusive; note: nearly all actives have a fitted effect of over 55% in size)
In short: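 KeratinoSens HaCaT cells, 1,500/well, preincubated 5 h, then exposed to compounds in DMSO for 23 h at 37 C/5% CO2. Viability read as CellTiter-Fluor fluorescence after 1 h, in the same wells as the ARE-luciferase read.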

[2] = Nuclear factor erythroid 2-related factor 2/antioxidant responsive element (Nrf2/ARE) small molecule agonists: luciferase reporter gene qHTS assay in human keratinocytes (AID 1919969); note: nearly all actives have a fitted effect of over 35% in size
[3] = target: Gonadotropin-releasing hormone receptor (Homo sapiens) (UniProt P30968); experiment: Human gonadotropin-releasing hormone receptor (GnRHR) small molecule agonists, calcium flux assay in GnRHR-HEK293 cells (AID 1920063); note: nearly all actives have a fitted effect of over 35% in size
Gonadotropin-releasing hormone receptor (Homo sapiens), sequence (P30968 whole entry, looked up): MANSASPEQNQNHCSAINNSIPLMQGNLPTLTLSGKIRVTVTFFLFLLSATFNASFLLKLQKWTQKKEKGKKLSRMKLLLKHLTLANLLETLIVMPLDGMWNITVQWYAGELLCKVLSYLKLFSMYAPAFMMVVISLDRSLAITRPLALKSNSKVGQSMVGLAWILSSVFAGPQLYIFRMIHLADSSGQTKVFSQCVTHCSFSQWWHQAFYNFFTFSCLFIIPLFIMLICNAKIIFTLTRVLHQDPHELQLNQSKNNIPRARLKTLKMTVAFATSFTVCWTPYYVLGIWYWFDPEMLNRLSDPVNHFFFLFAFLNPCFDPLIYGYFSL
In short: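 HEK293 cells stably expressing human GnRHR were dye-loaded for 1 h at 37 C. Compound was added in agonist mode and fluorescence (Ex/Em 480/540) recorded kinetically for 3 min. Fifteen concentrations, triplicates.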

[4] = target: KiSS-1 receptor (Homo sapiens) (UniProt Q969F8); experiment: Human kisspeptin (KISS1R) small molecule agonists, calcium flux assay in KISS1R-HEK293 cells (AID 1920064; active = well fitted curve in the direction sought with a large enough effect in the repeat runs; an effect the other way counts as inactive or inconclusive)
KiSS-1 receptor (Homo sapiens), sequence (Q969F8 whole entry, looked up): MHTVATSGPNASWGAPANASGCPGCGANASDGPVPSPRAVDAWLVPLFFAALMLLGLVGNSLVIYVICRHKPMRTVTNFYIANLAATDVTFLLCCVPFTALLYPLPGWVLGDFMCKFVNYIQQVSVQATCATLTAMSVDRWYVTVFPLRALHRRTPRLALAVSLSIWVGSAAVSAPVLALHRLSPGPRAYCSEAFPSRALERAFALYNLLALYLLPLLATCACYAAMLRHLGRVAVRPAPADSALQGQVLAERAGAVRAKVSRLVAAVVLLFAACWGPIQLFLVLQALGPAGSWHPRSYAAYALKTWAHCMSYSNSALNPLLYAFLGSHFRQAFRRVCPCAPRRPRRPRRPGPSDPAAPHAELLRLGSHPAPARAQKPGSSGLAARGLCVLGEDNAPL
In short: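 HEK293 cells stably expressing human KISS1R were loaded with calcium dye for 1 h at 37 C, then given compound; fluorescence (Ex/Em 480/540) was read kinetically for 3 min. Fifteen concentrations, triplicate.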

[5] = G protein-coupled receptor (GPCR) small molecule agonists, calcium flux assay: HEK293 wild type cell line counter screen (AID 1920065)
In short: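 Wild-type HEK293 cells plated 18 h, loaded with calcium dye 1 h at 37 C, then compounds added in agonist mode (ATP as positive control). Kinetic fluorescence Ex/Em 480/540 recorded 3 min at 1 sec intervals; 15 concentrations, triplicate.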

[6] = p53 small molecule agonists, cell-based qHTS assay with human liver microsomes (AID 1963577)
In short: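 p53RE-bla reporter cells were pre-incubated 5 h at 37 C, then treated with compounds plus human liver microsomes (0.5 mg/mL final) and NADPH (0.5 mg/mL final) for 16 h at 37 C. Beta-lactamase activity was read by LiveBLAzer fluorescence after 2 h at room temperature.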

[7] = p53 small molecule agonists, cell-based qHTS assay with rat liver microsomes (AID 1963578)
In short: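 p53RE-bla cells were exposed to compounds together with rat liver microsomes (0.5 mg/mL final) and NADPH (0.5 mg/mL final) for 16 h at 37 C, then read by LiveBLAzer beta-lactamase fluorescence after 2 h at room temperature.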

[8] = p53 small molecule agonists, cell-based qHTS assay with human liver microsomes: qHTS cell viability counter screen (AID 1963579); note: nearly all actives have a fitted effect of over 45% in size
In short: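 p53RE-bla cells (4,000/well) were pre-incubated 5 h at 37 C, then given compounds in DMSO plus human liver microsomes (0.5 mg/mL final) and NADPH (0.5 mg/mL final) for 16 h at 37 C. Viability was read by CellTiter-Glo luminescence.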

[9] = p53 small molecule agonists, cell-based qHTS assay with rat liver microsomes: qHTS cell viability counter screen (AID 1963580); note: nearly all actives have a fitted effect of over 45% in size
In short: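 Viability is assessed in parallel with the p53 reporter read: HCT-116 p53RE-bla cells receive compounds plus rat microsomes and NADPH (0.5 mg/mL final apiece), incubate 16 h at 37 C, and then CellTiter-Glo luminescence is recorded.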

[10] = p53 small molecule agonists, cell-based qHTS assay: qHTS cell viability counter screen (AID 1963581); note: nearly all actives have a fitted effect of over 45% in size
In short: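 p53RE-bla HCT-116 cells, compounds added 5 h after plating and incubated 16 h at 37 C. Cytotoxicity measured in the same wells as intracellular ATP by CellTiter-Glo luminescence after 30 min at room temperature.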

[11] = p53 small molecule agonists, cell-based qHTS assay (AID 1963582; active = well fitted activation curve with a large enough effect in the signal ratio in the repeat runs, not every such curve was filed as active; the % refers to the signal ratio)
In short: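 p53RE-bla reporter cells, compounds added in DMSO after 5 h plating, incubated 16 h at 37 C. Beta-lactamase read via 2 h room-temperature LiveBLAzer B/G FRET substrate, fluorescence intensity.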

[12] = target: 5-hydroxytryptamine receptor 2A (Homo sapiens) (UniProt P28223); experiment: 5-hydroxytryptamine receptor 2A (HTR2A) small molecule antagonists, cell-based qHTS assay (AID 1963586); note: nearly all actives have a fitted effect of over 45% in size
5-hydroxytryptamine receptor 2A (Homo sapiens), sequence (P28223 whole entry, looked up): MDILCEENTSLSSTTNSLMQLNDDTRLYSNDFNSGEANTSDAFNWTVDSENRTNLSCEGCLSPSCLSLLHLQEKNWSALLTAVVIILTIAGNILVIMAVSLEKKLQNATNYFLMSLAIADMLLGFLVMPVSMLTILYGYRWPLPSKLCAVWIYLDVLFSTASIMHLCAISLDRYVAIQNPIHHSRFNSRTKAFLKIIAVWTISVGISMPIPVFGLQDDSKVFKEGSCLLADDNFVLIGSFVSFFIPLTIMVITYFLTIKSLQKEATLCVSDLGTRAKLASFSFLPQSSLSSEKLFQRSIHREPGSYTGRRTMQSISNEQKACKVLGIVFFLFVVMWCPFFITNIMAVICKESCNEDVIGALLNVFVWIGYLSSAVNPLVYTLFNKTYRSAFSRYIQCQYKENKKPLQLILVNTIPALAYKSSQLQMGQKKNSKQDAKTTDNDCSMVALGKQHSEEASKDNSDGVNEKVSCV
In short: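 Antagonist-mode intracellular calcium assay: DOI (4 nM) added after 5 min compound pre-incubation at room temperature to dye-loaded HTR2A-CHO cells. Fluorescence followed for 3 min, sampled every second.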

[13] = target: 5-hydroxytryptamine receptor 2A (Homo sapiens) (UniProt P28223); experiment: 5-hydroxytryptamine receptor 2A (HTR2A) small molecule agonists, cell-based qHTS assay (AID 1963587); note: nearly all actives have a fitted effect of over 30% in size
In short: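 CHO cells stably expressing human HTR2A, plated 18 h, loaded with calcium dye 1 h at 37 C. Agonist mode: compounds added and intracellular calcium fluorescence recorded kinetically for 2 min at 1 sec intervals.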

[14] = target: Muscarinic acetylcholine receptor M1 (Homo sapiens) (UniProt P11229); experiment: Cholinergic receptor muscarinic 1 (CHRM1) small molecule antagonists, cell-based qHTS assay (AID 1963588); note: nearly all actives have a fitted effect of over 40% in size
Muscarinic acetylcholine receptor M1 (Homo sapiens), sequence (P11229 whole entry, looked up): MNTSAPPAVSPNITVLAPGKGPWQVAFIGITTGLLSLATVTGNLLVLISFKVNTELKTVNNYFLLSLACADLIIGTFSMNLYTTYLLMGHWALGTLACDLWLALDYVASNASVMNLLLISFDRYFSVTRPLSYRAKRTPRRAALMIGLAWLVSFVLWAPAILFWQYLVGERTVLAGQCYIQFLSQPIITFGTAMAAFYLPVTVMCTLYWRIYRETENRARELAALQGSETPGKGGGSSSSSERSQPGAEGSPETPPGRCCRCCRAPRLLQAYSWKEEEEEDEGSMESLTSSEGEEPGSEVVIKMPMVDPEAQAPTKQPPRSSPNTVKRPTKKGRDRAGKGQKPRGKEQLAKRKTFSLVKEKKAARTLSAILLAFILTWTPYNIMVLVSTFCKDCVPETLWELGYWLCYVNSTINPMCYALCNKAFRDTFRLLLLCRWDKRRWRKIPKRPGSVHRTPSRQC
In short: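 CHRM1-CHO calcium-flux assay, antagonist mode. Cells were seeded 18 h, dye-loaded 1 h at 37 C and given compound for 5 min at RT, then acetylcholine was added at 50nM. FDSS fluorescence was read 3 min; 15 concentrations, three runs.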

[15] = target: Muscarinic acetylcholine receptor M1 (Homo sapiens) (UniProt P11229); experiment: Cholinergic receptor muscarinic 1 (CHRM1) small molecule agonists, cell-based qHTS assay (AID 1963589); note: nearly all actives have a fitted effect of over 35% in size
In short: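 CHO cells stably expressing human CHRM1 were loaded with calcium dye for 1 h at 37 C, then compound was added in agonist mode. Intracellular calcium fluorescence was followed kinetically at 1 s intervals. Fifteen concentrations were tested in three independent runs.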

[16] = cAMP Responsive Elements (CRE) small molecule agonists, cell-based qHTS assay (AID 1963590)
In short: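 CRE-bla HEK 293T cells, 2,000/well in DMEM with 10% dialyzed FBS and 25 mM HEPES, pre-incubated 18 h at 37 C, then exposed to compound 3 h at 37 C. Beta-lactamase reporter read with LiveBLAzer B/G FRET substrate after 2 h at room temperature.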

[17] = cAMP Responsive Elements (CRE) small molecule antagonists, cell-based qHTS assay (AID 1963591; active = well fitted inhibition curve with a large enough effect in the signal ratio in the repeat runs, not every such curve was filed as active; the % refers to the signal ratio)
In short: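 CRE-bla HEK293T cells plated 18 h, then given compound plus NKH477 at 0.25 uM final for 3 h at 37C. Beta-lactamase reporter read with LiveBLAzer B/G FRET substrate after 2 h at room temperature.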

[18] = target: Beta-2 adrenergic receptor (Homo sapiens) (UniProt P07550); experiment: Adrenergic beta2 receptor (ADRB2) small molecule antagonists, cell-based qHTS assay (AID 1963592); note: series mostly up to about 92 µM; nearly all actives have a fitted effect of over 50% in size
Beta-2 adrenergic receptor (Homo sapiens), sequence (P07550 whole entry, looked up): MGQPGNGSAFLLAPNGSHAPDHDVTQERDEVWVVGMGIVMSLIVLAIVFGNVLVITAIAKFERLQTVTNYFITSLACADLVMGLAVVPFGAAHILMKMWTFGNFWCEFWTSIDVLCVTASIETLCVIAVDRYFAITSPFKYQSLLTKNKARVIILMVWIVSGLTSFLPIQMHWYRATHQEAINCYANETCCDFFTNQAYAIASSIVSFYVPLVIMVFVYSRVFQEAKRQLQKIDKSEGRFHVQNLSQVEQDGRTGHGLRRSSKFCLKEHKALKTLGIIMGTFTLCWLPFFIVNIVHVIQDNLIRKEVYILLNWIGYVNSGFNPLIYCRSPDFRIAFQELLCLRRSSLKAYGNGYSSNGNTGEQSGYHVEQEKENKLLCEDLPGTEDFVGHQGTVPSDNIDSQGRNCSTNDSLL
In short: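 Cells (CHO, stable ADRB2 overexpression) incubated 18-20hr at 37C; compounds added from DMSO; agonist mix (1nM isoproterenol, 100uM IBMX, 25uM Ro-20-1724) added; 0.5hr RT; d2-cAMP and anti-cAMP-cryptate added; 1hr RT; 665/615 nm read.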

[19] = target: D(2) dopamine receptor (Homo sapiens) (UniProt P14416); experiment: Dopamine D2 receptor (DRD2) small molecule agonists, cell-based qHTS assay (AID 1963594); note: nearly all actives have a fitted effect of over 35% in size
D(2) dopamine receptor (Homo sapiens), sequence (P14416 whole entry, looked up): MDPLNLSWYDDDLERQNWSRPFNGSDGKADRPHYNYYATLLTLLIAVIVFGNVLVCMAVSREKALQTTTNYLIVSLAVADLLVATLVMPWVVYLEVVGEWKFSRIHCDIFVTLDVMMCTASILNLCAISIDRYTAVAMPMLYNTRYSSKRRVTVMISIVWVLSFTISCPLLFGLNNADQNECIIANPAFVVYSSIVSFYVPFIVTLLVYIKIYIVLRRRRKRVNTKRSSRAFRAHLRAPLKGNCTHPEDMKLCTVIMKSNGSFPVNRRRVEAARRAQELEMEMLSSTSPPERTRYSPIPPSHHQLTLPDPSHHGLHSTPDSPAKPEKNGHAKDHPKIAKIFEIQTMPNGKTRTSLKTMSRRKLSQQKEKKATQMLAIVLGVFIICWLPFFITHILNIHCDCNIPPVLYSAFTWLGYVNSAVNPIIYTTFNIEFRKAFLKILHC
In short: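 HEK293 cells stably expressing human DRD2, pre-treated with PDE inhibitor Ro20-1724 (0.1 mM final) and compound 10 min at room temperature, then stimulated with NKH477 (200nM […]) for 30 min. cAMP read by HTRF (665/620 nm).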

[20] = target: D(2) dopamine receptor (Homo sapiens) (UniProt P14416); experiment: Dopamine D2 receptor (DRD2) small molecule antagonists, cell-based qHTS assay (AID 1963595; active = well fitted inhibition curve with a large enough effect in the signal ratio in the repeat runs, with a control signal flat; the % refers to the signal ratio)
In short: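 Readout: HTRF cAMP, cAMP-d2 competing with cellular cAMP for anti-cAMP cryptate, read after 1 h. Cells: DRD2-HEK293. Conditions: 0.1 mM Ro20-1724, 12 nM quinpirole, 200 nM NKH477, 30 min RT.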
% is set by controls: 0 for no effect and ±100 for the full control effect.

N[C@@H](CSCCCO)C(=O)O
inactive: activity change, negative = cytotoxicity [1] 5.92% [at 19 µM] | activity, positive = activation [2] -5.15% [at 19 µM] | activity change [3] -0.573% [at 11.8 µM, active compounds read high] | activation [4] 2.59% [at 15.8 µM] | activation [5] 0.0618% [at 11.8 µM] | activation [6] 1.76% [at 13.5 µM] | activation [7] 4.94% [at 13.6 µM] | activity change, negative = cytotoxicity [8] -3.2% [at 13.5 µM] | activity change, negative = cytotoxicity [9] -10.3% [at 13.5 µM] | activity change, negative = cytotoxicity [10] -10.7% [at 13.5 µM] | activation [11] 9.64% [at 13.5 µM] | activity, negative = inhibition [12] 4.22% [at 12.7 µM] | activation [13] 0.941% [at 15.9 µM] | activity, negative = inhibition [14] -6.77% [at 12.6 µM] | activation [15] -0.169% [at 15.8 µM] | activation [16] 0.961% [at 19 µM] | activity change, negative = inhibition [17] 4.42% [at 18.9 µM] | activity change, negative = inhibition [18] -0.974% [at 19 µM] | activation [19] 5.68% [at 19 µM] | activity change, negative = inhibition [20] 8.57% [at 18.9 µM]

C/C=C(\C)C(=O)OCC/C=C\CC
inactive: Potency [1] | Potency [2] | Potency [3] | outcome [4] | outcome [5] | Potency [6] | Potency [7] | Potency [8] | Potency [9] | Potency [10] | Potency [11] | Potency [12] | Potency [13] | Potency [14] | Potency [15] | Potency [16] | Potency [17] | Potency [18] | Potency [19] | Potency [20]

O=C(O)c1ccncc1
inactive: Potency [1] | Potency [2] | Potency [3] | outcome [4] | outcome [5] | Potency [6] | Potency [7] | Potency [8] | Potency [9] | Potency [10] | Potency [11] | Potency [12] | Potency [13] | Potency [14] | Potency [15] | Potency [16] | Potency [17] | Potency [18] | Potency [19] | Potency [20]

O=C1[C@H](CC[C@H](O)c2ccc(F)cc2)[C@@H](c2ccc(O)cc2)N1c1ccc(F)cc1
inactive: Potency [1] | Potency [2] | Potency [3] | outcome [4] | outcome [5] | Potency [6] | Potency [7] | Potency [8] | Potency [9] | Potency [10] | Potency [11] | Potency [12] | Potency [13] | Potency [14] | Potency [15] | Potency [16] | Potency [17] | Potency [18] | Potency [19]

Cc1cc(N)c(S(=O)(=O)O)cc1Cl
inactive: Potency [1] | Potency [2] | Potency [3] | outcome [4] | outcome [5] | Potency [6] | Potency [7] | Potency [8] | Potency [9] | Potency [10] | Potency [11] | Potency [12] | Potency [13] | Potency [14] | Potency [15] | Potency [16] | Potency [17] | Potency [18] | Potency [19] | Potency [20]

CC(C)(O)C(=O)c1ccccc1
inactive: Potency [1] | Potency [2] | Potency [3] | outcome [4] | outcome [5] | Potency [6] | Potency [7] | Potency [8] | Potency [9] | Potency [10] | Potency [11] | Potency [12] | Potency [13] | Potency [14] | Potency [15] | Potency [16] | Potency [17] | Potency [18] | Potency [19] | Potency [20]

CCc1ccc(O)c(OC)c1
inactive: Potency [1] | Potency [2] | Potency [3] | outcome [4] | outcome [5] | Potency [6] | Potency [7] | Potency [8] | Potency [9] | Potency [10] | Potency [11] | Potency [12] | Potency [13] | Potency [14] | Potency [15] | Potency [16] | Potency [17] | Potency [18] | Potency [19] | Potency [20]
